Data: the antibiotic and cytotoxicity screens of Wong et al. (2023)
Among all 39,000 compounds or so, about 500 (1.3%) were called active. The sample holds actives, similar compounds and a random draw of the others, so the mix is not that of the screen.

Each compound was assayed on S. aureus RN4220 (assay: growth inhibition call (relative growth <= 0.2)). Settings: 50 µM.
CC(C)[N+]1(C)C2CCC1CC(OC(=O)C(CO)c1ccccc1)C2.[Br-] (stereo unspecified) was tested, and the growth inhibition call was “inactive”. In the case of C[C@@H]1CN([C@@H](C)CO)C(=O)c2cc(NC(=O)Nc3ccc(C(F)(F)F)cc3)ccc2O[C@@H](C)CCCCO[C@@H]1CN(C)S(=O)(=O)c1cn(C)cn1, the growth inhibition call is reported as “inactive”. In the case of O=c1c2ccccc2oc2ccccc12, the growth inhibition call is reported as “inactive”. In the case of CC1(C)[C@@H](OC(=O)CCC(=O)O)CC[C@@]2(C)[C@H]1CC[C@]1(C)[C@H]2C(=O)C=C2[C@@H]3C[C@@](C)(C(=O)O)CC[C@]3(C)CC[C@]21C, the growth inhibition call is reported as “inactive”. CCCCCOc1ccc([C@H]2C(C(=O)c3ccc4c(c3)OCCO4)=C(O)C(=O)N2Cc2ccco2)cc1 was tested, and the growth inhibition call was “inactive”. For CC(C)(O)CC(=O)NCCn1ccc2ncnc(Nc3ccc(Oc4cccc(C(F)(F)F)c4)c(Cl)c3)c21, the growth inhibition call was “active”. For O=c1cc(CN2CC[C@H](N3CCOCC3)[C@H](CCCO)C2)nc2c(O)cccn12, the growth inhibition call was “inactive”. C[C@H](CO)N1C[C@H](C)[C@@H](CN(C)Cc2ccc(C(F)(F)F)cc2)Oc2ccc(NC(=O)Nc3ccc(F)cc3)cc2CC1=O was tested, and the growth inhibition call was “inactive”. In the case of Cc1cc(O)cc(=O)[nH]1, the growth inhibition call is reported as “inactive”. For Cn1cnc(S(=O)(=O)N2CC[C@H]3NC(=O)C[C@H]32)c1, the growth inhibition call was “inactive”. Oc1ccc(O)cc1 was tested, and the growth inhibition call was “inactive”. CC(=O)O[C@H]1C[C@@]2(C)[C@@H](C[C@@H](O)[C@H]3[C@@]4(C)CC[C@@H](O)[C@@H](C)[C@@H]4CC[C@@]32C)/C1=C(\CCC=C(C)C)C(=O)O was tested, and the growth inhibition call was “active”. CC(C)NC(=O)Nc1ccc2c(c1)C(=O)N([C@H](C)CO)C[C@@H](C)[C@@H](CN(C)Cc1ccc(Cl)c(Cl)c1)OCCCC[C@H](C)O2 was tested, and the growth inhibition call was “inactive”. In the case of CCCCCCc1ccc(O)cc1O [listing 1 of 2 here], the growth inhibition call is reported as “active”. In the case of COCCOC(=O)N1C(=O)[C@@]2(c3cc(C#CCC(C(=O)OC)C(=O)OC)ccc31)[C@H](C(=O)N1CCCCCCC1)[C@H]1C(=O)O[C@H](c3ccccc3)[C@H](c3ccccc3)N1[C@@H]2c1ccc(OCCO)cc1, the growth inhibition call is reported as “inactive”. O=C(NO)c1cn(-c2ccc(C[C@H]3C(=O)O[C@@H](Cc4ccccc4)[C@H]4C=C(/C=C/C5CC5)CN43)cc2)nn1 was tested, and the growth inhibition call was “inactive”. For C[C@@H]1CN([C@@H](C)CO)C(=O)Cc2cc(NC(=O)Cn3cnnn3)ccc2O[C@H]1CN(C)S(=O)(=O)c1ccc(Cl)cc1, the growth inhibition call was “inactive”. For CC1(C)[C@H](C(=O)O)N2C(=O)C[C@H]2S1(=O)=O, the growth inhibition call was “inactive”. For O=C(C[C@H]1CC[C@H]2[C@@H](COC[C@H](O)CN2C(=O)Nc2cccc(Cl)c2)O1)NCCCN1CCOCC1, the growth inhibition call was “inactive”. For Cc1ccc(S(=O)(=O)N(C)C[C@@H]2OCCCC[C@@H](C)Oc3ccc(NS(C)(=O)=O)cc3C(=O)N([C@H](C)CO)C[C@@H]2C)cc1, the growth inhibition call was “inactive”. For CCC(=O)Nc1ccc2ccccc2c1, the growth inhibition call was “inactive”. COc1ccc(NC(=O)N(C)C[C@H]2Oc3c(NC(=O)CCCCCC(=O)Nc4ccccc4N)cccc3C(=O)N([C@H](C)CO)C[C@@H]2C)cc1 was tested, and the growth inhibition call was “inactive”. For C[C@@H]1CCCCO[C@@H](CN(C)Cc2ccncc2)[C@@H](C)CN([C@H](C)CO)C(=O)c2cc(NC(=O)Nc3ccc(F)cc3)ccc2O1, the growth inhibition call was “inactive”. In the case of NCCCC[C@@H](N)C(=O)N[C@@H](Cc1c[nH]c2ccccc12)C(=O)N[C@@H](CCCCN)C(=O)O, the growth inhibition call is reported as “inactive”. With O=C(O)c1c(Br)c(Br)c(Br)c(Br)c1-c1c2ccc(=O)cc-2oc2cc(O)ccc12 the growth inhibition call was “active”. In the case of CCC[C@@H]1C[C@@H](C(=O)N[C@@H]([C@H]2O[C@H](SC)[C@H](OP(=O)(O)O)[C@@H](O)[C@H]2O)[C@H](C)Cl)N(C)C1, the growth inhibition call is reported as “inactive”. With Cc1cc(C(=O)Nc2cccc3c2O[C@@H](CN(C)Cc2ccncc2)[C@@H](C)CN([C@@H](C)CO)C3=O)n(C)n1 the growth inhibition call was “inactive”. In the case of Cc1noc(C)c1S(=O)(=O)Nc1ccc2c(c1)CC(=O)N([C@@H](C)CO)C[C@H](C)[C@H](CN(C)S(=O)(=O)c1ccccc1)O2, the growth inhibition call is reported as “inactive”. For Cc1noc(C)c1NC(=O)N[C@@H]1CC[C@H](CC(=O)N2CCN(C)CC2)O[C@H]1CO, the growth inhibition call was “inactive”. For COc1cc(O)cc(OC)c1OC, the growth inhibition call was “inactive”. In the case of C[C@H]1CN([C@@H](C)CO)C(=O)c2cccc(NC(=O)Nc3ccc(C(F)(F)F)cc3)c2O[C@H]1CN(C)C(=O)Nc1ccc2c(c1)OCO2, the growth inhibition call is reported as “active”. For CCCCCCc1ccc(O)cc1O [listing 2 of 2 here], the growth inhibition call was “active”. CS(=O)(=O)N1[C@@H]2c3ccc(-c4ccccc4)c(=O)n3C[C@H]1[C@H](CO)[C@H]2C(=O)NCC1CC1 was tested, and the growth inhibition call was “inactive”. For COc1ccc(S(=O)(=O)N(C)C[C@H]2OCCCC[C@H](C)Oc3ccc(NS(C)(=O)=O)cc3C(=O)N([C@H](C)CO)C[C@H]2C)cc1, the growth inhibition call was “inactive”. For CCCCCCCCCCCCCCCC[N+](C)(C)Cc1ccccc1.[Cl-], the growth inhibition call was “inactive”. C[C@H](CO)N1C[C@H](C)[C@@H](CN(C)S(C)(=O)=O)Oc2cc(-c3ccccc3F)ccc2S1(=O)=O was tested, and the growth inhibition call was “inactive”. COc1ccc(S(=O)(=O)N(C)C[C@@H]2OCc3cnnn3CCCC(=O)N([C@@H](C)CO)C[C@H]2C)cc1 was tested, and the growth inhibition call was “inactive”. For COc1cc(CN2CCC(C(=O)N[C@@H](c3ccc(-c4ccccc4)cc3)c3cnccn3)CC2)cc(OC)c1, the growth inhibition call was “inactive”. In the case of CCCCC[C@@H](O)C[C@@H](O)CC(=O)O[C@@H](CCCCC)C[C@@H](O)CC(=O)OC[C@@H](O)[C@@H](O)[C@@H](O)[C@@H](O)CO, the growth inhibition call is reported as “inactive”. With Cc1occc1CN the growth inhibition call was “inactive”. With COC(=O)c1c2oc(c1C(=O)OC)C(=O)N(C)Cc1cn(nn1)C[C@@H](C)NC(=O)N[C@H](CO)CC2 the growth inhibition call was “inactive”. In the case of C[C@@H]1O[C@@H](O[C@H]2[C@H](Oc3cc(O)c4c(c3)O[C@H](c3ccc(O)cc3)CC4=O)O[C@H](CO)[C@@H](O)[C@@H]2O)[C@H](O)[C@H](O)[C@H]1O, the growth inhibition call is reported as “inactive”. For NCC1OC(OC2C(N)CC(N)C(OC3OC(CO)C(O)C(N)C3O)C2O)C(N)C(O)C1O.O=S(=O)(O)O (stereo unspecified), the growth inhibition call was “active”. With C[C@@H]1CN([C@H](C)CO)C(=O)c2cccc(NC(=O)C3CC3)c2O[C@H]1CN(C)S(=O)(=O)c1ccc(F)cc1 the growth inhibition call was “inactive”. For CCC1OC(=O)C(C)C(OC2CC(C)(OC)C(O)C(C)O2)C(C)C(OC2OC(C)CC(N(C)C)C2O)C(C)(OC)CC(C)C(=O)C(C)C(O)C1(C)O (stereo unspecified), the growth inhibition call was “active”. With COc1ccc(S(=O)(=O)N(C)C[C@@H]2Oc3ccc(NC(=O)c4ccncc4)cc3C(=O)N([C@H](C)CO)C[C@H]2C)cc1 the growth inhibition call was “inactive”. CC[C@@H]1OC(=O)[C@H](C)[C@@H](O[C@H]2C[C@@](C)(OC)[C@@H](O)[C@H](C)O2)[C@H](C)[C@@H](O[C@@H]2O[C@H](C)C[C@H](N(C)C)[C@H]2O)[C@](C)(O)C[C@@H](C)/C(=N\OCOCCOC)[C@H](C)[C@@H](O)[C@]1(C)O was tested, and the growth inhibition call was “active”. With CCCN1C[C@H](C)[C@@H](O)[C@](C)(O)[C@@H](CC)OC(=O)[C@H](C)[C@@H](O[C@H]2C[C@@](C)(OC)[C@@H](O)[C@H](C)O2)[C@H](C)[C@@H](O[C@@H]2O[C@H](C)C[C@H](N(C)C)[C@H]2O)[C@](C)(O)C[C@H]1C the growth inhibition call was “active”. For CN1C=C(C(=O)OCCS(C)(=O)=O)C(C(=O)OCCS(C)(=O)=O)=CC(CCCO)=C[C@@H]1C1CC1, the growth inhibition call was “inactive”. For CCCNC(=O)N1C[C@@H](O)COC[C@H]2O[C@H](CC(=O)NCCCN3CCOCC3)CC[C@@H]21, the growth inhibition call was “inactive”. C=CC[C@H](CC(=O)NCCO)C(=O)N[C@H](COC(=O)[C@@H](CC=C)CC(=O)OC(C)(C)C)Cc1ccccc1 was tested, and the growth inhibition call was “inactive”. For COC1(NC(=O)C2SC(=C(C(N)=O)C(=O)O)S2)C(=O)N2C(C(=O)O)=C(CSc3nnnn3C)CSC21 (stereo unspecified), the growth inhibition call was “active”. For COC(=O)CCc1ccc(OC)cc1O, the growth inhibition call was “inactive”. With CNC1C(OC2C(OC3C(O)C(O)C(NC(=N)N)C(O)C3NC(=N)N)OC(C)C2(O)C=O)OC(CO)C(O)C1O.O=S(=O)(O)O (stereo unspecified) [STREPTOMYCIN SULFATE [5mM; 10% aq DMSO + 5mM ethanolamine]] the growth inhibition call was “active”. For C[C@H](CO)N1C[C@H](C)[C@@H](CN(C)Cc2ccc(C(F)(F)F)cc2)OCCCC[C@H](C)Oc2ccc(NC(=O)c3ccncc3)cc2C1=O, the growth inhibition call was “inactive”. C[C@H](CO)N1C[C@H](C)[C@H](CN(C)C(=O)Nc2ccc(C(F)(F)F)cc2)Oc2c(NC(=O)NC3CCCCC3)cccc2C1=O was tested, and the growth inhibition call was “active”. C[C@H]1CN([C@@H](C)CO)C(=O)Cc2cc(NC(=O)Nc3cccc4ccccc34)ccc2O[C@@H]1CN(C)C(=O)Nc1ccc(F)cc1 was tested, and the growth inhibition call was “inactive”. With C[C@@H]1CN([C@H](C)CO)C(=O)c2cc(NC(=O)Nc3cccc4ccccc34)ccc2O[C@@H](C)CCCCO[C@H]1CN(C)S(=O)(=O)c1ccc(F)cc1 the growth inhibition call was “inactive”. With C[C@H]1CN([C@@H](C)CO)C(=O)c2ccccc2-c2ccccc2CO[C@H]1CN(C)Cc1ccccc1C(F)(F)F the growth inhibition call was “inactive”. In the case of Cn1cnc(S(=O)(=O)N2C[C@H](O)COC[C@@H]3O[C@@H](CC(=O)NC4CCCC4)CC[C@H]32)c1, the growth inhibition call is reported as “inactive”. For NNCCc1ccccc1.O=S(=O)(O)O, the growth inhibition call was “inactive”. C[C@@H](O)[C@@H](O)[C@@H](O)C/C=N/NC(=O)CCCCCCC(=O)NO was tested, and the growth inhibition call was “inactive”. For CC(C)NC(=O)Nc1ccc2c(c1)C(=O)N([C@@H](C)CO)C[C@@H](C)[C@H](CN(C)C(=O)Nc1ccc3c(c1)OCO3)O2, the growth inhibition call was “inactive”. C[C@H](CO)N1C[C@H](C)[C@@H](CN(C)C(=O)NC2CCCCC2)OCCCC[C@H](C)Oc2ccc(NC(=O)c3ccncc3)cc2C1=O was tested, and the growth inhibition call was “inactive”. In the case of CC(C)NC(=O)N(C)C[C@H]1Oc2ccc(NC(=O)Nc3ccc4c(c3)OCO4)cc2CC(=O)N([C@@H](C)CO)C[C@H]1C, the growth inhibition call is reported as “inactive”. Cc1c[nH]c2ccccc12 was tested, and the growth inhibition call was “inactive”.
